# Screening data (PubChem)
# mIDH1 inhibitor = blocks human mutant IDH1 R132H enzyme; IDH1-R132H enzyme, NADPH consumption, diaphorase/resazurin fluorescence; O75874; actives 0.093% (n = 390,000); Potency, µM (series often up to 76.6 µM), for inactives: at the highest dose activity change, negative = inhibition, most hits filed as inhibitors; note: potency is the fitted concentration of half-maximal effect; % is set by controls: 0 for no effect and ±100 for the full control effect; nearly all actives have a fitted effect of over 65% in size
# Target sequence (O75874 whole entry R132H, stated change not applied): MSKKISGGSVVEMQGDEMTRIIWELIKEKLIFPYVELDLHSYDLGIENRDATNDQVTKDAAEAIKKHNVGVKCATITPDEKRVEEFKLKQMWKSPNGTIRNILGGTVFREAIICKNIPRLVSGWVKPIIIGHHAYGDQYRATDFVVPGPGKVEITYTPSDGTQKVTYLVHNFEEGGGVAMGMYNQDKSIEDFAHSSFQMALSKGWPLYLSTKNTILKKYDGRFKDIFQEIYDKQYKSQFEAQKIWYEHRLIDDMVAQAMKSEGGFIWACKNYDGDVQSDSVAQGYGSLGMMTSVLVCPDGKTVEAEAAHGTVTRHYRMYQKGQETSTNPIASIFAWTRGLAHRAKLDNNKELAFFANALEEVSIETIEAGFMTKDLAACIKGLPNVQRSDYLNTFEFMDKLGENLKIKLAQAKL
#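 IDH1-R132H (0.5 ug/mL dispensed) in pH 7.5 Tris buffer was preincubated 30 min with compound, then given a substrate mix of 0.016 mM NADPH and 2 mM alpha-KG for 80 min at room temperature; remaining NADPH was read by diaphorase/resazurin fluorescence.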
# Apoferritin bind = binds horse apoferritin like a general anesthetic. P02791. apoferritin/1-aminoanthracene competitive binding, fluorescence. Potency, µM (series often up to 77.5 µM), for inactives: top-dose activity change, negative = displacement, most hits filed as inhibitors. actives 0.074% (n = 350,000). AID 485281; note: potency is the fitted concentration of half-maximal effect; % is set by controls: 0 for no effect and ±100 for the full control effect; nearly all actives have a fitted effect of over 20% in size
# Target sequence (P02791 2-175 limits assumed): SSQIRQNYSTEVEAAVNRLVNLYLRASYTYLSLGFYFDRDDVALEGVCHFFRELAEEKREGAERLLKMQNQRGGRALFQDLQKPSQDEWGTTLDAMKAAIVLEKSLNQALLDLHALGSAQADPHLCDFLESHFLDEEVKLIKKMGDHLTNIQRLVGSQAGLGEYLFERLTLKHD
#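 Horse-spleen apoferritin (10 uM) in 50% saturated 1-aminoanthracene in PBS was incubated 10 min at room temperature with compound. Fluorescence (ex 380, em 535 nm) was normalized to free and bound 1-AMA, with concentration-response fitted by a four-parameter Hill equation.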
# KCNH2 3.1 block = inhibitors of human KCNH2 3.1 potassium channel isoform. U2OS KCNH2 3.1, thallium flux FluxOr; active compounds read low. activity change, % (tested at about 1.8 µM). actives 0.95% (n = 340,000). AID 720553;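 active = maximum activity change below -70%; inconclusive = maximum activity change from -70% to -50%; inactive = maximum activity change above -50%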;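 note: thallium influx rate constant from kinetic fluorescence after stimulation buffer; % is set by controls: 0 for no effect and ±100 for the full control effect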
#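 Channel expression came from 3.1 mutant virus (1.77 x 10^8 /mL) applied to suspended U2OS cells for 4 h. Flux was tracked with FluxOr dye plus Red40 quencher, and kinetic rate constants normalized to controls.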
# ASM inhibitor = human S-ASM enzyme inhibition; P17405; placental ASM, HMU-PC fluorogenic substrate, 60 min; actives 0.006% (n = 340,000); Potency, µM (highest dose often 57.5 µM), for the others: at the highest dose activity change, negative = inhibition, actives largely listed as inhibitors; note: potency is the fitted concentration of half-maximal effect
#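 qHTS format. ASM enzyme prepared from human placenta hydrolyses the fluorogenic substrate HMU-PC0 (9 uM final) over 60 min at 37 °C after a 10 min compound preincubation.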
# hERG WT inh = KCNH2 (human, wildtype) channel inhibition | Q12809 | U2OS, BacMam KCNH2, thallium flux FluxOr; active compounds read low | activity change, % at 1.84 µM | actives 0.37% (n = 340,000) | AID 720551;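 active = maximum activity change below -70%; inconclusive = maximum activity change between -70% and -50%; inactive = maximum activity change above -50%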; note: % is set by controls: 0 for no effect and ±100 for the full control effect
#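 U2OS cells were transduced with wild-type KCNH2 virus (2.03 x 10^8 / mL) for 4 h at room temperature, then cultured overnight at 37 C. Thallium flux was read with FluxOr dye. Rate constants were normalized to DMSO controls.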
# * = called active by the depositor; u = inconclusive; x = not tested or not shown; [ ] = remark or other dose. In the library only some 1.2% were active in any assay of this set; here they are far more common. Unless noted, calls come from the whole dose curve; as a rule, active = well fitted inhibition curve with a large enough effect; inconclusive = small, poorly fitted or top-dose-only effect; inactive = no such curve, though single readings can be large or run the other way.
SMILES,mIDH1 inhibitor,Apoferritin bind,KCNH2 3.1 block,ASM inhibitor,hERG WT inh
CSc1cccc(NC(=S)N(Cc2ccc(C)cc2)Cc2cccnc2)c1,4%,89%,-89*,-4%,9
O=C1CCSC2(C(=O)N(Cc3ccccc3)c3ccccc32)N1c1ccccc1 (centres undefined),u,-12%,x,x,x
COc1ccccc1OCC(=O)Nc1nc(C)c(C)s1,5%,-3%,-75*,3%,18
CSc1nc2sc3c(c2c(=O)[nH]1)CCC(C)C3 (centres undefined),-1%,-4%,-2,5%,4
C=CCn1c(SCC(=O)N(C(C)CC)C2CCS(=O)(=O)C2)nc2ccccc2c1=O (centres undefined),3%,x,-88*,-1%,-33
Cc1c(C(=O)N2CCN(c3ccc([N+](=O)[O-])cc3)CC2)oc2ccccc12,4%,x,-73*,-14%,-18
CCOC(=O)c1scc(-c2ccccc2)c1S(=O)(=O)N1CCN(c2ccccc2OC)CC1,-14%,-2%,x,x,x
Cc1ccc2sc(N3CCN(C(=O)c4ccc([N+](=O)[O-])o4)CC3)nc2c1C,1%,x,-201*,-7%,-139*
COc1cc2nc3c(c([Si](C)(C)C(C)(C)C)c2cc1OC)Cn1c-3cccc1=O,x,71%,x,x,x
O=C(Cc1ccc(-n2cccc2)cc1)NCc1cccs1,2%,0%,-89*,0%,-10
COc1ccc2occ(C(=O)c3ccc(N)cc3)c2c1,-6%,-19%,13,0%,7
C=CCC[C@@H](Cc1ccc(F)cc1)C(=O)OC[C@@H](NC(=O)[C@@H](CC=C)CC(=O)N[C@@H](CO)Cc1ccccc1)C(C)(C)C,-4%,x,x,-1%,x
Cc1ccc(SCc2nc(-c3ccc(C(=O)NCc4ccccc4Cl)cc3)oc2C)cc1,-6%,-3%,x,x,x
COC(=O)COc1ccc(/C=N/NC(=O)CN(c2ccccc2OC)S(=O)(=O)c2ccccc2)cc1,4%,-8%,-89*,0%[11.5 µM],-21
COc1ccc(S(=O)(=O)N(CC(=O)NC(C)c2ccccc2)c2ccc(C)cc2)cc1OC (centres undefined),-2%,-3%,x,x,x
CCc1ccc(NC(=O)NCCc2c(C)nn(C)c2C)cc1,8%,-15%,x,x,x
COc1ccc(CCNC(=S)NNC(=O)c2c(Br)c(C)nn2C)cc1OC,2%,-5%,-75*,-1%,7
CN(C(=S)NC(=O)c1ccc(Cl)cc1)C1CCCCC1,-8%,-13%,-15,-1%,-74*
O=[N+]([O-])c1ccc(NC2CCN(Cc3ccccc3)CC2)c([N+](=O)[O-])c1,2%,u,-96*,-15%,-74*
CCCC(=O)C1=C(c2ccc(C)c(C)c2)N(C(=O)CCC)n2c(CC)nnc2S1,3%,46%,x,x,x
OC(COc1ccc(Cl)cc1)CN1CCN(c2cccc(Cl)c2)CC1 (centres undefined),0%,-9%,-78*,-6%,7
CCCSc1ncc(Cl)c(C(=O)Nc2sc3c(c2C(=O)OC)CCCC3)n1,x,76%,x,x,x
CN1CCO[C@H](c2ccccc2)c2ccccc2C1,x,3%[29.3 µM],x,x,x
COc1c(CC(=O)c2cc3c(cc2O)OC(C)(C)C(O)C3)ccc2c1C=CC(C)(C)O2 (centres undefined),x,0%,x,x,x
COc1ccccc1CNC(=O)Cc1ccc(C)cc1,8%,-8%,8,4%,x
SMILES,mIDH1 inhibitor,Apoferritin bind,KCNH2 3.1 block,ASM inhibitor,hERG WT inh
CCOC(=O)c1ccc(NS(=O)(=O)c2cn(C)c(C)n2)cc1,-5%,2%,x,x,x
O=C(C1CC1)N1c2ccccc2Sc2ccccc21,5%,-19%,-83*,1%,4
CCN(CC)CCN1C(=O)/C(=C\c2ccc(Cl)c([N+](=O)[O-])c2)SC1=Nc1ccc(OC)cc1,-8%,u,-99*,u,-47
Cc1cc(C)c(CN2CCN(Cc3ccc(C)o3)C(CCO)C2)c(-n2cccn2)c1 (centres undefined),-1%,-2%,-72*,0%,-23
CC(=O)Nc1ccc(C(=O)OCC(=O)Nc2ccccc2Sc2ccccc2)cc1,-11%,-4%,-79*,-27%,-21
Oc1ccc(/C=N/NC(=S)Nc2cccnc2)c(O)c1,1%,-9%,-137*,30%,-176*
Cc1ccc2c(c1)nc(SCC(O)c1ccc(Br)cc1)n2C (centres undefined),4%,-3%,x,x,x
O=C(NCCCn1ccnc1)/C(=C/c1ccc(Cl)cc1)NC(=O)c1ccccc1,1%,1%,-105*,5%,-129*
COC(C[C@@H](O)C[C@@H](O)[C@@H](C)OCc1ccccc1)OC,-8%,x,-222*,4%,5
C[C@@H]1OC(OC2CC[C@@]3(C)C(CC[C@@]4(C)C3CC=C3C5CC(C)(C)CC[C@]5(C(=O)OC5OCC(O)[C@@H](O)[C@@H]5OC5O[C@@H](C)[C@H](O[C@H]6OC(CO)C(O)C(O)C6O)C(O)C5O)C(O)C[C@@]34C)C2(C)C)C(O)C(O)[C@H]1OC1OCC(O)C(O)[C@H]1O (some centres undefined),x,-9%,x,x,x
O=C1c2ccccc2C(=O)N1CCC1=CCCCC1,5%,22µM*,1,-2%,23
COC(=O)c1ccccc1NC(=O)CSc1nnc2cc(C)c3cc(C)cc(C)c3n12,-5%,-10%,x,x,x
Cc1ccc(Cl)cc1N1CCN(C(=O)C2CCN(Cc3nc(-c4cccc(Cl)c4)oc3C)CC2)CC1,-14%,2%,x,x,x
CCC(CC)c1nnc(NC(=O)c2nc3nc(C)cc(C)n3n2)s1,-10%,-5%,-110*,1%,4
c1ccc2c(c1)OCCOCCOc1ccccc1OCCOCCO2,2%,-7%,-79*,8%,23
COc1ccc2c(c1)C=C(CN1CCC(CO)(CCc3ccccc3)CC1)CO2,-8%,-22%,-88*,1%,-11
